Test results taken from PubChem BioAssay (NCATS).
Values joined by “and” are separate entries in the source; they are usually repeats but may differ in a detail not shown here. Equal values may be shown once. Values without a mark were called inactive.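 Rule for the calls, unless noted: active = compounds whose dose series gives a full or clear partial fitted curve of increased nuclear translocation; inconclusive = weak partial curve or effect only at the top dose; inactive = no dose-dependent translocation response.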 Results filed as inconclusive are left out.

system: not listed separately; assay: Stat Signaling Pathway (AID 446; active = well fitted curve in either direction with a large enough effect, not every such curve was filed as active;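 note: ME-180 cervical cancer cells given 40 pM IL-6 alongside compound; SIE-controlled beta-lactamase reporter measured as 460/530 nm FRET emission ratio; % is set by controls: 0 for no effect and ±100 for the full control effect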); settings: ME-180 SIE beta-lactamase reporter, IL-6 stimulated, 5 h; at 7.69 µM (top of the series) unless noted
Procedure, shortened: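 ME-180 SIE-bla cells; overnight plating; cpd + IL-6 40 pM, 5 h, 37 C; LiveBLAzer 2.5 h RT; 460/530 nm emission ratio. Normalized to 300 pM IL-6 and 125 nM JAK inhibitor controls.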

| Structure (SMILES) | activity, negative = inhibition |
| --- | --- |
| COc1ccccc1-c1ccc2ncnc(NCCN3CCOCC3)c2c1 | -7.65% |
| FC(F)(F)c1ccccc1-c1ccc2ncnc(NCc3cccs3)c2c1 | -16.1% |
| C[C@@H]1CCC[C@H](C)N1NC(=O)c1ccc(Cl)c(S(N)(=O)=O)c1 | 9.09% [at 17.2 µM] and 21.6% [at 17.2 µM] |
| COc1cccc(Cn2c(=O)c(C)nc3cnc(Nc4cccc(OC)c4)nc32)c1 | -18.7% |
| Cc1cnc(CNc2ncnc3ccc(-c4ccccc4C(F)(F)F)cc23)cn1 | -29.2% |
| CN1CCN(c2ccnc(-c3ccc(N(C)C)cc3)n2)CC1 | -0.21% |

target: Glucocorticoid receptor (Homo sapiens) (UniProt P04150); assay: GR-GFP Redistribution (AID 450); settings: U2OS GR-GFP nuclear translocation, laser cytometry, 2 h; note: potency is the fitted concentration of half-maximal effect
Sequence (P04150 whole entry, looked up, the tested form may be a part): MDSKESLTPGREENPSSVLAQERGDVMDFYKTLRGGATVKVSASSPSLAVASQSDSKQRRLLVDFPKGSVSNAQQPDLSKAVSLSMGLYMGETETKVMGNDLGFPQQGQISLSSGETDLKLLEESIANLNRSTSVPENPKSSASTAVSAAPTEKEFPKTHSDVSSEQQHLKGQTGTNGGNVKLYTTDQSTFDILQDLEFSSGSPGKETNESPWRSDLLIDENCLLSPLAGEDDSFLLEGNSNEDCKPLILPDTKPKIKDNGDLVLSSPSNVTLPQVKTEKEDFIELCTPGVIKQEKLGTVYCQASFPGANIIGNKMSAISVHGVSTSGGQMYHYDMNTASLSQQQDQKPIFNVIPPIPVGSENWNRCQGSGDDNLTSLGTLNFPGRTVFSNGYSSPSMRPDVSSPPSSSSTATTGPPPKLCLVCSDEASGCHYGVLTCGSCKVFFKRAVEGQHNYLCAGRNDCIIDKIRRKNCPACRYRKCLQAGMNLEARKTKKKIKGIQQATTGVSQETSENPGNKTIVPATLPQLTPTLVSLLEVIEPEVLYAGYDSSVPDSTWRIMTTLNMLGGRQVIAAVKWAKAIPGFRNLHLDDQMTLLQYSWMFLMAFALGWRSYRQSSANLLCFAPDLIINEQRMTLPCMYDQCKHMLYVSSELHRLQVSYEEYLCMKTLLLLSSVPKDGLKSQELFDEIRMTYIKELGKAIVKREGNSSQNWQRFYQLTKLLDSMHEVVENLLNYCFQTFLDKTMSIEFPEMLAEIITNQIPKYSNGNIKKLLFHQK

| Structure (SMILES) | Potency [µM] |
| --- | --- |
| COCCn1c(=O)c(C)nc2cnc(Nc3ccccc3)nc21 | > 9.22 |
| COc1cccc(Cn2c(=O)cnc3cnc(N4CCN(C)CC4)nc32)c1 | > 9.22 |
| N#Cc1cccc(-c2ccc3ncnc(NCc4ccccc4)c3c2)c1 | > 46 |
| COc1ncc2nc(-c3cccs3)c(=O)n(C)c2n1 | > 46 |
| Cc1ccccc1-c1ccc2ncnc(N3CCN(C)CC3)c2c1 | > 46 |
| COc1ccccc1-c1ccc2ncnc(Nc3ccccc3)c2c1 | > 46 |
| CN(C)CC/C=C1\c2ccccc2CSc2ccccc21 | > 20.6 |
| COC(=O)C1=CO[C@@H](C)[C@H]2CN3CCc4c([nH]c5ccccc45)[C@@H]3C[C@H]12 | > 20.6 |
| COc1ccccc1CNc1ncnc2ccc(-c3cccc(C#N)c3)cc12 | > 46 |
| COc1ccccc1CNc1cc(-c2cccc(C#N)c2)ncn1 | > 46 |
| Cc1nc2cnc(N3CCN(C)CC3)nc2n(C[C@H]2CCCO2)c1=O | > 9.22 |
| CC(C)(S)[C@H](N)C(=O)O | > 46 |
| FC(F)(F)c1ccccc1-c1ccc2ncnc(N3CCOCC3)c2c1 | > 46 |
| CC12CC[C@@H]3c4ccc(OS(=O)(=O)O)cc4CC[C@H]3C1CCC2=O (some centres not stated) | > 20.6 |
| COc1ccccc1-c1ccc2ncnc(NCCN3CCOCC3)c2c1 | > 46 |
| FC(F)(F)c1ccccc1-c1ccc2ncnc(NCc3cccs3)c2c1 | > 46 |
| C[C@@H]1CCC[C@H](C)N1NC(=O)c1ccc(Cl)c(S(N)(=O)=O)c1 | > 20.6 |
| COc1cccc(Cn2c(=O)c(C)nc3cnc(Nc4cccc(OC)c4)nc32)c1 | > 9.22 |
| Cc1cnc(CNc2ncnc3ccc(-c4ccccc4C(F)(F)F)cc23)cn1 | > 46 |
| CN1CCN(c2ccnc(-c3ccc(N(C)C)cc3)n2)CC1 | > 46 |

target: Glucocorticoid receptor (Homo sapiens) (UniProt P04150); assay: GR-EFC Redistribution (AID 451; calls by dose curve; note: potency is the fitted concentration of half-maximal effect); settings: CHO-K1 GR-EFC translocation, beta-gal luminescence, 2 h
Procedure, shortened: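 Translocation of GR-ED fusion to nuclear EA restores b-gal, read by luminescence after 1 h room-temperature detection. Engineered CHO-K1 biosensor cells, 1,000/well, exposed 2 h at 37 C to titrations up to 46 uM final.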

| Structure (SMILES) | Potency [µM] |
| --- | --- |
| COCCn1c(=O)c(C)nc2cnc(Nc3ccccc3)nc21 | > 46 |
| COc1cccc(Cn2c(=O)cnc3cnc(N4CCN(C)CC4)nc32)c1 | > 46 |
| N#Cc1cccc(-c2ccc3ncnc(NCc4ccccc4)c3c2)c1 | > 46 |
| COc1ncc2nc(-c3cccs3)c(=O)n(C)c2n1 | > 46 |
| Cc1ccccc1-c1ccc2ncnc(N3CCN(C)CC3)c2c1 | > 46 |
| COc1ccccc1-c1ccc2ncnc(Nc3ccccc3)c2c1 | > 46 |
| CN(C)CC/C=C1\c2ccccc2CSc2ccccc21 | > 20.6 |
| COC(=O)C1=CO[C@@H](C)[C@H]2CN3CCc4c([nH]c5ccccc45)[C@@H]3C[C@H]12 | > 20.6 |
| N#Cc1ccccc1-c1ccc2ncnc(NCc3cccs3)c2c1 | > 46 |
| COc1ccccc1CNc1ncnc2ccc(-c3cccc(C#N)c3)cc12 | > 46 |
| COc1ccccc1CNc1cc(-c2cccc(C#N)c2)ncn1 | > 46 |
| Cc1nc2cnc(N3CCN(C)CC3)nc2n(C[C@H]2CCCO2)c1=O | > 46 |
| CC(C)(S)[C@H](N)C(=O)O | > 9.22 |
| FC(F)(F)c1ccccc1-c1ccc2ncnc(N3CCOCC3)c2c1 | > 46 |
| CC12CC[C@@H]3c4ccc(OS(=O)(=O)O)cc4CC[C@H]3C1CCC2=O (some centres not stated) | > 20.6 |
| COc1ccccc1-c1ccc2ncnc(NCCN3CCOCC3)c2c1 | > 46 |
| FC(F)(F)c1ccccc1-c1ccc2ncnc(NCc3cccs3)c2c1 | > 46 |
| C[C@@H]1CCC[C@H](C)N1NC(=O)c1ccc(Cl)c(S(N)(=O)=O)c1 | > 20.6 |
| COc1cccc(Cn2c(=O)c(C)nc3cnc(Nc4cccc(OC)c4)nc32)c1 | > 46 |
| Cc1cnc(CNc2ncnc3ccc(-c4ccccc4C(F)(F)F)cc23)cn1 | > 46 |
| CN1CCN(c2ccnc(-c3ccc(N(C)C)cc3)n2)CC1 | > 46 |
